Each structure is given as a SMILES string. Results with a measured potency or affinity are listed apart. Active and inactive are the calls of the source. No rule for the calls is given here.

As a reminder, the inhibition is the drop in the measured response relative to a control, in per cent.

The assay is described as follows: cell based cytopathic effect inhibition, veev tc 83 strain, confirmatory screen (AID 624284). The following applies: VEEV TC-83 infected cells; at 25 µM (top of the series). On the technique in general: Cytopathic effects are the visible damage that an infection or toxin causes in cultured cells.
As to `CCN1CCN(Cc2nc3cccc([N+](=O)[O-])c3c(=O)n2-c2ccccc2)CC1`, the “inhibition” value was -2.17% (inactive).

With `CCN1CCN(Cc2nc3ccc([N+](=O)[O-])cc3c(=O)[nH]2)CC1`, the inhibition is -1%.

Turning to `CCN1CCN(Cc2nc3ccc(C(=O)N(C)C)cc3c(=O)n2-c2ccccc2)CC1`, the “inhibition” value was 3.63% (inactive).

As for `NS(=O)(=O)c1ccc(-n2c(-c3ccccc3)nc3ccc(Br)cc3c2=O)cc1`, the “inhibition” value is 10.7% (inactive).

Regarding `CCN1CCN(Cc2nc3ccc(C(N)=O)cc3c(=O)n2-c2ccccc2)CC1`, the “inhibition” value was -2.53% (inactive).

In the case of `CCN1CCN(Cc2nc3cc([N+](=O)[O-])ccc3c(=O)n2-c2ccccc2)CC1`, the “inhibition” value is 3.1% (inactive).

Turning to `CCN1CCN(Cc2nc3ccc([N+](=O)[O-])cc3c(=O)n2C(C)C)CC1`, the “inhibition” value is -1% (inactive).

(Values after PubChem BioAssay AID624284 (Southern Research Specialized Biocontainment Screening …, 2012).)
